ROCK2 inh – inhibitors of human Rho kinase 2. O75116. purified ROCK2, Kinase-Glo ATP depletion luminescence. inhibition, % at 6 µM. 60,000 tested, 0.35% active;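 active = inhibition above the screen-wide mean inhibition plus 3 SD, cut at about 18% in these data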;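 note: plate controls were DMSO wells for no effect and Y-27632 control wells after no-enzyme background subtraction for full effect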
SKBR3 24h inh – SK-BR-3 proliferation inhibitors | SK-BR-3 viability, CellTiter-Glo ATP luminescence, 24 h; hits give low values | viability, % at 10 µM | 41,000 tested, 0.47% active;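 active = viability at or below the median of all test compounds minus 3 SD, in both replicates if run twice, cut at about 45% in these data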;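 note: 100% = median untreated cell wells and 0% = median positive control drug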
Her2 expr inh – inhibitors of human Her2 kinase expression; SKBR-3 HER2 protein level, AlphaScreen, 18-24 h; hits give low values; HER2 level % of control, % at 10 µM; 65,000 tested, 0.69% active;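 active = HER2 level under 5% of the carrier-only control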;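 note: 100% = DMSO carrier and 0% = 500 nM PU-H71 HSP90 inhibitor; lower value means stronger loss of Her2 protein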
Target sequence (P04626 whole entry, looked up): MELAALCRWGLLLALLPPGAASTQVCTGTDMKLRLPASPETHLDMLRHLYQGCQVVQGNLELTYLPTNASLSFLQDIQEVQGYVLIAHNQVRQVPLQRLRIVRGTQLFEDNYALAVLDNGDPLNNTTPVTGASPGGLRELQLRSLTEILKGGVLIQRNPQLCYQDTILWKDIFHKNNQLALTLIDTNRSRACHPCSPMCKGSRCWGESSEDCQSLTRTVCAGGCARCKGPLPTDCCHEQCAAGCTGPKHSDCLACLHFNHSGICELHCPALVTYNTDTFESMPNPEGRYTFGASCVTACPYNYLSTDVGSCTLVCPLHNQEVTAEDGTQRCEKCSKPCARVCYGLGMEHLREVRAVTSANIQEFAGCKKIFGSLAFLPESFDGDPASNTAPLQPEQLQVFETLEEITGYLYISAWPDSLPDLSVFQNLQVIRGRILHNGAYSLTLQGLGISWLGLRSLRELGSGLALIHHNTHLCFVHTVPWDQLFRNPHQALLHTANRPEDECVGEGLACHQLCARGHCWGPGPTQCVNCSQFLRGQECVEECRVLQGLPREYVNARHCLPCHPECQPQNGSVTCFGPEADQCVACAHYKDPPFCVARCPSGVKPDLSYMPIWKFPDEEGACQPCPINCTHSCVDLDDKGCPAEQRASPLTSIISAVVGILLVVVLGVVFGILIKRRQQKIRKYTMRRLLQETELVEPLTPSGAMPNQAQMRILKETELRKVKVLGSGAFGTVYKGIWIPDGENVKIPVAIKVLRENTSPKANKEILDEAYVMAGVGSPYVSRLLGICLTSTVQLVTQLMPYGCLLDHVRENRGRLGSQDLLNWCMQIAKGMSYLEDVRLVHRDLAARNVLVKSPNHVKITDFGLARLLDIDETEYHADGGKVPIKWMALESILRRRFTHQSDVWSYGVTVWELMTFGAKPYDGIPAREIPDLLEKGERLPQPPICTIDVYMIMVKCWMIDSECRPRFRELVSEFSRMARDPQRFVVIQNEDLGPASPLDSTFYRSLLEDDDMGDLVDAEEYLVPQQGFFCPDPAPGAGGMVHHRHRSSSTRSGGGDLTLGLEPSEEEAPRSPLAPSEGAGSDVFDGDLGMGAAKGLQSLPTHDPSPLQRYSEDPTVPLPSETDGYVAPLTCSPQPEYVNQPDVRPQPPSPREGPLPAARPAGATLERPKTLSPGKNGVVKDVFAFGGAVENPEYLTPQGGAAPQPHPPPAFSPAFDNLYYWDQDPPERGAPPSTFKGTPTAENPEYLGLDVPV
PKA kinase inh – inhibitors of human protein kinase A; AID 524; P17612; PKA Kemptide phosphorylation, Kinase-Glo ATP luminescence; inhibition, % at 6 µM; 65,000 tested, 0.1% active;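 active = inhibition above the screen-wide mean inhibition plus 3 SD, cut at about 21% in these data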
JNK3 blocker – JNK3 (human) kinase inhibition | P53779 | purified JNK3 kinase activity, HTS | inhibition, % at 8 µM | 60,000 tested, 0.61% active | AID 746; in the data active = inhibition above about 17%;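 note: 0% = DMSO and 100% = reference inhibitor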
The depositor's hits bear a star. A selection: hits, their analogues and other compounds. The true share with any hit is near 1.5%.

What do the screens show for `O=C(CCNS(=O)(=O)c1cccc2nonc12)NCc1cccs1`?
SKBR3 24h inh: 98; Her2 expr inh: 74; PKA kinase inh: 7

What do the screens show for `O=C(O)CCCCCCC1C(=O)NC(=O)N1CCC(O)C1CCCCC1` (stereo unspecified)?
ROCK2 inh: 7; SKBR3 24h inh: 87; Her2 expr inh: 80; PKA kinase inh: 4; JNK3 blocker: -3

How did Cn1ncc2c(NCc3ccccc3)ncnc21 do in these assays?
ROCK2 inh: 0; SKBR3 24h inh: 89; Her2 expr inh: 103; PKA kinase inh: 1; JNK3 blocker: 18*

How did C=C(C)COc1ccc(-c2nc(N)ncc2-c2ccc(OC)cc2)c(O)c1 do in these assays?
ROCK2 inh: 2; SKBR3 24h inh: 107; Her2 expr inh: 100; PKA kinase inh: 6; JNK3 blocker: 23*

Results for COc1ccc(OC)c(NC(=O)[C@H]2CC=CC[C@H]2C(=O)O)c1 ?
ROCK2 inh: 1; SKBR3 24h inh: 123; Her2 expr inh: 144; PKA kinase inh: 3; JNK3 blocker: -9

What do the screens show for `COC(=O)CSc1nnc(CNC(=O)Cc2ccccc2)n1C`?
ROCK2 inh: -2; SKBR3 24h inh: 86; Her2 expr inh: 94; PKA kinase inh: -3; JNK3 blocker: 6

What do the screens show for `CCN(CCCNC(=O)CN(C)S(=O)(=O)c1cccc2nsnc12)c1ccccc1`?
ROCK2 inh: 0; SKBR3 24h inh: 73; Her2 expr inh: 77; PKA kinase inh: -2; JNK3 blocker: -7

Results for COC(=O)c1ccc2c(=O)n(CCN3CCOCC3)c(=S)[nH]c2c1 ?
ROCK2 inh: 7; SKBR3 24h inh: 93; Her2 expr inh: 91; PKA kinase inh: 5; JNK3 blocker: 0

How did CC(=O)Nc1nc(C)c(-c2csc(Nc3ccc(O)cc3)n2)s1 do in these assays?
ROCK2 inh: 9; SKBR3 24h inh: 95; Her2 expr inh: 16; PKA kinase inh: 8; JNK3 blocker: 18*

What do the screens show for `O=C(Oc1ccc(Cl)c2cccnc12)N1CCOCC1`?
ROCK2 inh: 4; SKBR3 24h inh: 63; Her2 expr inh: 1.0*; PKA kinase inh: 6; JNK3 blocker: -2

What do the screens show for `Cc1cc(NC(=O)CSC2=Nc3ccccc3C3=NC(Cc4ccccc4)C(=O)N23)n[nH]1` (stereo unspecified)?
ROCK2 inh: 1; Her2 expr inh: 121; PKA kinase inh: 4; JNK3 blocker: 36*

What do the screens show for `CC1CCN(CCCNC(=O)c2cc3sccc3n2C)CC1`?
ROCK2 inh: 7; SKBR3 24h inh: 42*; Her2 expr inh: 89; PKA kinase inh: 13; JNK3 blocker: 6

How did Cc1ccc(/C=C/C2=Cc3c(sc(NC(=O)CSc4n[nH]c(N)n4)c3C#N)C(C)(C)C2)o1 do in these assays?
ROCK2 inh: 5; Her2 expr inh: -1.5*; PKA kinase inh: 8; JNK3 blocker: 6

Results for Cc1cc(C)nc(-n2nc(C)c(Sc3ccc(F)cc3)c2N)n1 ?
ROCK2 inh: 3; SKBR3 24h inh: 76; Her2 expr inh: 65; PKA kinase inh: 9; JNK3 blocker: -3

Results for CCCOc1ccc2oc(=O)c3c(c2c1)CCCN3C(=O)CN(C)Cc1ccccc1 ?
ROCK2 inh: 8; SKBR3 24h inh: 110; Her2 expr inh: 67; PKA kinase inh: 7; JNK3 blocker: 1

How did COc1ccc(CNC(=O)COC(=O)c2n[nH]c3ccccc23)cc1OC do in these assays?
ROCK2 inh: 7; Her2 expr inh: 102; PKA kinase inh: 8; JNK3 blocker: 14

Results for Cc1cccc(-n2ncc3c(NCc4cccs4)ncnc32)c1 ?
ROCK2 inh: 5; SKBR3 24h inh: 97; Her2 expr inh: 90; PKA kinase inh: 7; JNK3 blocker: 22*

What do the screens show for `CC/C(=C\C(=O)c1cccnc1)Nc1ccc(C)c(C)c1`?
ROCK2 inh: 14; SKBR3 24h inh: 89; Her2 expr inh: 82; PKA kinase inh: 12; JNK3 blocker: -2

What do the screens show for `CCc1ccc(-c2nc(CN3CCCC(C(=O)NCCc4ccc(OC)c(OC)c4)C3)c(C)o2)cc1` (stereo unspecified)?
ROCK2 inh: 1; Her2 expr inh: -23*; PKA kinase inh: 0; JNK3 blocker: 4

Results for COc1ccc(-c2cnc(N)nc2-c2ccc(OC)cc2O)cc1 ?
ROCK2 inh: 9; SKBR3 24h inh: 123; Her2 expr inh: 103; PKA kinase inh: 10; JNK3 blocker: 31*

How did O=C(CS(=O)(=O)Cc1ccccc1)N1CCN(c2cccc(C(F)(F)F)c2)CC1 do in these assays?
ROCK2 inh: 2; SKBR3 24h inh: 94; Her2 expr inh: 120; PKA kinase inh: 8; JNK3 blocker: -1

What do the screens show for `O=C(NCCc1ccccc1)C1CCN(S(=O)(=O)c2ccc(-c3nn[nH]n3)cc2)CC1`?
ROCK2 inh: 9; SKBR3 24h inh: 108; Her2 expr inh: 92; PKA kinase inh: 15; JNK3 blocker: -2

How did Cc1nc(N)sc1-c1csc(Nc2ccccc2)n1 do in these assays?
ROCK2 inh: 11; SKBR3 24h inh: 83; PKA kinase inh: 7; JNK3 blocker: -2

How did O=S(=O)(c1ccc2c(c1)OCCO2)N1CCC(n2nnc3cc(F)ccc32)CC1 do in these assays?
ROCK2 inh: 4; SKBR3 24h inh: 86; Her2 expr inh: 77; PKA kinase inh: 7; JNK3 blocker: 4

Results for C=C(C)COc1ccc(-c2n[nH]c(C)c2Oc2ccccc2OC)c(O)c1 ?
ROCK2 inh: 0; SKBR3 24h inh: 97; Her2 expr inh: -6.3*; PKA kinase inh: 5; JNK3 blocker: 9

Results for CCCCn1c(SCC(=O)Nc2cc(NC(=O)c3ccco3)ccc2C)nc2ccccc2c1=O ?
ROCK2 inh: 3; SKBR3 24h inh: 84; Her2 expr inh: -16*; PKA kinase inh: 10; JNK3 blocker: 3

What do the screens show for `Cn1c(=O)n(CCc2ccccc2)c(=O)c2c1nc1n2CCN1c1ccccc1`?
ROCK2 inh: 4; Her2 expr inh: 117; PKA kinase inh: 11; JNK3 blocker: -4

Results for CC1=CC(=C2C(=O)c3ccccc3C2=O)C=C(C)O1 ?
ROCK2 inh: 2; SKBR3 24h inh: 118; Her2 expr inh: 90; PKA kinase inh: 4; JNK3 blocker: 10

How did Cc1cc(C(=O)NCc2ccco2)cs1 do in these assays?
ROCK2 inh: 1; SKBR3 24h inh: 89; Her2 expr inh: 110; PKA kinase inh: 5; JNK3 blocker: 0

Results for COc1ccc(Nc2nc(N3CCCC3)c3ccccc3n2)cc1 ?
ROCK2 inh: 5; Her2 expr inh: -5.6*; PKA kinase inh: 9; JNK3 blocker: -8

What do the screens show for `Cc1ccc(S(=O)(=O)NCCSc2nnnn2-c2cc(C)ccc2C)cc1`?
ROCK2 inh: 6; SKBR3 24h inh: 96; Her2 expr inh: 102; PKA kinase inh: 11; JNK3 blocker: 3

Results for CCOC(=O)CCc1nc2ccccc2[nH]1 ?
ROCK2 inh: 2; Her2 expr inh: 101; PKA kinase inh: 3; JNK3 blocker: 4

Results for CCOc1cc(C(=O)CSc2nnc(CNc3ccc(Cl)cc3)o2)ccc1NC(=O)CC ?
ROCK2 inh: 5; SKBR3 24h inh: 63; Her2 expr inh: -22*; PKA kinase inh: 5; JNK3 blocker: 1

What do the screens show for `O=C(CN1C(=O)C2C3C=CC(C3)C2C1=O)Nc1ccc2c(c1)OCCO2` (stereo unspecified)?
ROCK2 inh: 0; SKBR3 24h inh: 32*; Her2 expr inh: 98; PKA kinase inh: 1; JNK3 blocker: 2
